BCR signal inh = inhibitors of chronic active B-cell receptor signaling; ABC-DLBCL IkBa-CBG/CBR reporter, luminescence ratio, 4 h; Potency, µM (top dose mostly 46.1 µM), for the others: at the highest dose activity change, negative = inhibition, most hits filed as inhibitors; 340,000 tested, 0.05% active; AID 493014; active = well fitted inhibition curve with a large enough effect in the signal ratio, with a control signal flat, not every such curve was filed as active; inconclusive = small, poorly fitted or top-dose-only effect, or effect the other way, or a change in a side signal; the % refers to the signal ratio;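 also: potency is read from the fitted curve at half-maximal effect; plate controls were basal doxycycline-induced cells for no effect and cells given 10 µM MG132 for full effect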
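TMD8 ABC-DLBCL cells carrying doxycycline-inducible green luciferase fused to IkappaBalpha plus unfused red luciferase were exposed to compounds (up to 46 uM) for 4 hrs at 37C. Activity came from the overlap-corrected green/red luminescence ratio.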
LDHA inh = LDHA (human) enzyme inhibition. activity change, % (values are at about 110 or 230 µM). purified LDHA, NADH/diaphorase-resazurin fluorescence; stronger effect = lower value. AID 1347041. 480,000 tested, 0.15% active. P00338; in the data active = activity change below about -30%; inconclusive = mostly about -25% to -30%;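 also: plate controls were DMSO wells for no effect and wells without enzyme for full effect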
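Remaining NADH was detected by diaphorase (0.133 mg/mL) converting 37 µM resazurin to fluorescent resorufin, read at 0 and 20 minutes. The preceding 5-minute room-temperature reaction used 2 nM LDHA, 0.2 mM sodium pyruvate and 0.06 mM NADH at pH 7.4.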
ALOX12 inh = ALOX12 (human) lipoxygenase inhibition | Potency, µM (series often up to 108 µM), for the others: at the top dose activity change, negative = inhibition, most hits filed as inhibitors | purified 12hLO, xylenol orange hydroperoxide absorbance | 580,000 tested, 1.1% active | P18054; active = well fitted inhibition curve with a large enough effect; inconclusive = small, poorly fitted or top-dose-only effect, or another doubt; inactive = no such curve, though single readings can be large or run the other way; also: potency is read from the fitted curve at half-maximal effect; % is scaled to controls: 0 for no effect and ±100 for the full control effect
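Purified human 12hLO at 150 nM in 25 mM Hepes, 0.01% Triton X-100, pH 7.0, preincubated 15 min at room temperature with compound. Reaction started with 40 uM arachidonic acid, 30 min at room temperature. Hydroperoxide measured by Fe-xylenol orange, 573/405 nm absorbance ratio.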
ClpP mod = qHTS Assay for Activators of ClpP; 340,000 tested, 1.9% active; Potency, µM (top dose mostly 57.5 µM), without a hit: at the top dose activity change, negative = active; ATP-dependent Clp protease proteolytic subunit (Bacillus subtilis (strain 168)), P80244; purified B. subtilis ClpP, FRET peptide cleavage, 20 min; AID 651965, 2013; active = well fitted falling curve with a large enough effect; inconclusive = small, poorly fitted or top-dose-only effect; inactive = no such curve, though single readings can be large or run the other way; also: potency is read from the fitted curve at half-maximal effect; the source files actives as falling curves though it sought activators and does not explain the sign; nearly all actives have a fitted effect of over 65% in size
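ClpP 10 microg/mL final, pH 8 Tris/KCl buffer with BSA, glycerol, Tween-20; compound pinned in; FRET-FV substrate; RT 20 min; Ex320/Em430; ΔFRET vs ADEP 5.8 microM, DMSO, no enzyme.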
hERG WT inh = inhibitors of human wildtype KCNH2 potassium channel | Q12809 | U2OS, BacMam KCNH2, thallium flux FluxOr; stronger effect = lower value | activity change, % at 1.84 µM | 340,000 tested, 0.37% active;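 active = maximum activity change below -70%; inconclusive = maximum activity change between -70% and -50%; inactive = maximum activity change above -50%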; also: % is scaled to controls: 0 for no effect and ±100 for the full control effect
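U2OS cells transduced with wild-type KCNH2 virus are loaded with FluxOr dye for 45 min, and thallium flux is measured in kinetic reads before and after stimulation buffer. Rate constants are normalized to DMSO controls.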
KCNH2 3.1 inh = KCNH2 3.1 (human) potassium channel inhibition; 340,000 tested, 0.95% active; activity change, % (tested at about 1.8 µM); U2OS KCNH2 3.1, thallium flux FluxOr; stronger effect = lower value;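 active = maximum activity change below -70%; inconclusive = maximum activity change from -70% to -50%; inactive = maximum activity change above -50%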;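 also: thallium influx rate constant from kinetic fluorescence after stimulation buffer; % is scaled to controls: 0 for no effect and ±100 for the full control effect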
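Kinetic fluorescence (2 min after stimulation buffer) measures Tl+ influx through KCNH2 3.1 expressed by viral transduction in U2OS cells; the rate constant is normalized against DMSO controls serving as positive and negative references.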
The depositor's hits bear a star; ? = inconclusive; . = no result given; [ ] = remark or other dose. Most compounds without a hit are left out; they make up all but 3% or so of the library.

SMILES	BCR signal inh	LDHA inh	ALOX12 inh	ClpP mod	hERG WT inh	KCNH2 3.1 inh
O=C1NC(=O)C(=Cc2ccccc2OCCOc2ccc([N+](=O)[O-])cc2)C(=O)N1	?	-80.5*	.	.	-20.9	0.4
O=C1CC(=O)N(Cc2ccccc2)C(=O)N1	.	-10.8	?	-23.5%	-1.1	.
COc1ccc2c(c1O)-c1cc(O)cc3c1[C@@H](C2)N(C)CC3	.	.	-2.2%	.	.	.
CC(NCCc1ccccc1)c1ccccc1 (stereo not given)	.	-3.4	?	.	.	.
O=[N+]([O-])c1ccc(-c2ccc(C=Nc3cccc4ccccc34)o2)cc1	-1.0%	11.1	-6.9%	17.8µM*	2.3	-38.6
COCCn1c(C)cc(C(=O)N2[C@H]3CC[C@@H]2c2cnc(-c4ccc(F)cc4)nc2C3)c1C	.	.	14.0%	.	.	.
COc1cc(C)cc2oc(=O)c(CC(=O)N3CCN(CCc4ccccn4)CC3)c(C)c12	.	1.6	-2.3%	.	.	.
COc1ccccc1N1CCN(Cc2ccc(Br)cc2)CC1	3.7%	-5.4	-11.5%	-2.3%	18.7	-75.8*
C=CCN1CCC23c4c5ccc(O)c4OC2/C(=N/N=C2\CCC4(O)C6Cc7ccc(O)c8c7C4(CCN6CC=C)C2O8)CCC3(O)C1C5 (stereo not given)	.	.	36.8%	.	.	.
C1CC2CCC1CNC2	.	4.3	52.5%	.	.	.
COc1ccc(OC)c(-n2c(O)c(/C=C3\C(C)=Nc4ccccc43)c(=O)[nH]c2=O)c1	2.9%	-1.9	?	.	2.5	6.3
COc1ccc(C(=O)O)cc1OC	.	-13.7	-0.8%	-3.7%	-1.3	1.9
C=CCn1c(O)c(C(C)=NCCN2CCN(C(=S)NC)CC2)c(=O)[nH]c1=O	-0.2%	6.0	10.0%	1.3%	-99.1*	-9.8
CNC(=O)C1CCN(C(=O)c2cn(Cc3ccccc3)c3ccccc23)CC1	.	-2.3	11.9%	.	.	.
CCCCn1c(N)c(C(=O)NCc2cccs2)c2nc3ccccc3nc21	?	9.6	0.0%	25.1µM*	21.5	-4.2
COC(=O)C(C)Oc1cc(C)cc2oc(=O)c3c(c12)CCCC3 (stereo not given)	.	-2.8	5.6%	25.1µM*	-14.8	13.6
O=C(CN1CCCCC1)NCC(=O)Nc1ccc(Br)cc1C(=O)c1ccccc1	-1.9%	1.8	?	-1.5%	-35.6	-77.9*
Cc1cnc(NC(=O)CN2CCCCC2)s1	2.4%	-6.1	?	14.1µM*	8.8	-5.0
Nc1c(C(=O)NCc2ccco2)c2nc3ccccc3nc2n1Cc1ccc(F)cc1	?	10.3	20.1%	28.2µM*	-6.7	0.4
COc1cc2c(cc1OC1CCCC1)NC(=O)C21CCN(Cc2cccc(O)c2)CC1	.	.	-4.4%[176 µM]	.	.	.
CCOc1cccc(CNCCc2c(C)[nH]c3ccc(OC(F)(F)F)cc23)c1O	?	-1.5	39.8µM*	-3.8%	9.0	-39.8
CC(=O)c1ccc2c(c1)C1C(Cl)C(Sc3ccccc3[N+](=O)[O-])CC1C(C(=O)O)N2 (stereo not given)	2.8%	13.9	11.2µM*	0.9%	-0.2	-19.3
COc1cccc(CC(=O)N2CCCCCC2CN2CCC(OC)CC2)c1 (stereo not given)	.	.	14.8%	.	.	.
O=C1Nc2ccccc2CC12CCN2Cc1ccccn1 (stereo not given)	.	.	67.7%[176 µM]	.	.	.
Cc1ccc(C2SCC(=O)Nc3n[nH]c(C)c32)cc1 (stereo not given)	.	6.5	-2.3%	.	.	.
SMILES	BCR signal inh	LDHA inh	ALOX12 inh	ClpP mod	hERG WT inh	KCNH2 3.1 inh
O[C@H]1[C@H](NCc2ccccn2)[C@H]2CO[C@H](O2)[C@@H]1N1CCCC1	.	.	116.3%[176 µM]	.	.	.
CCCCC/C(=N/O)c1c(C)[nH]c2ccccc12	?	-0.9	2.0%	.	3.4	21.0
COc1ccc(-c2cc([C@H]3CN4CC[C@H]3C[C@@H]4CNC(=O)CSCC(=O)O)nc(C)n2)cc1OC	.	.	88.5%	.	.	.
CCCCCCn1c(N)c(C(=O)NCCN2CCOCC2)c2nc3ccccc3nc21	-1.7%	2.6	50.9%	25.1µM*	13.3	-2.4
CN(C)c1ccc(/C=C2\C(=O)NC(=O)N(CCc3ccc(F)cc3)C2=O)cc1	0.2%	1.3	15.8µM*	-1.4%	-5.7	29.8
CCCCc1ccc2[nH]c(C)c(CCN)c2c1	.	0.5	3.16µM*	.	.	.
O=C1NC(=O)N(Cc2ccccc2)C(=O)/C1=C/C=C/c1ccco1	?	-12.5	?	0.3%	5.4	9.2
COC(=O)C1=Nc2ccccc2/C1=C\c1c(O)n(-c2ccc(Br)cc2)c(=O)[nH]c1=O	1.3%	-67.1*	35.5µM*	-0.9%	10.2	-8.1
CN1CCN(CC(=O)Nc2ccc(Cl)cc2C(=O)c2ccccc2)CC1	-3.3%	-2.7	0.0%	0.2%	?	-77.6*
O=c1[nH]c(=O)n(-c2ccccc2)c(O)c1/C=C1/C(c2ccccc2)=Nc2ccccc21	?	-4.0	?	-7.8%	-2.9	14.3
CN(C)C(=O)Oc1ccc(-c2cn3cc(C(F)(F)F)ccc3n2)cc1	?	-4.9	-31.2%	10µM*	-18.7	0.2
CC(C)NC(=O)NC[C@H]1C[C@@H]2CCN1C[C@@H]2c1cc(-c2ccccc2)nn1C	.	.	64.3%[176 µM]	.	.	.
O=c1c2ccccc2nc(N2CCCC2)n1-c1ccc(Cl)cc1	?	-6.9	-6.0%	22.4µM*	-1.0	3.1
CCCC/C(=N/O)c1c(C)[nH]c2ccccc12	3.0%	-8.2	32.2%	28.2µM*	1.0	0.5
Cc1cccc(OCC(=O)N2[C@H]3CC[C@@H]2c2cnc(-c4ccc(F)cc4)nc2C3)c1	.	.	24.6%	.	.	.
O=C(NCC1=C(c2cccc3ccccc23)C[C@@H]2CC[C@H]1N2Cc1ccco1)c1cccs1	.	0.2	?	-1.4%	?	-108.7*
CSC[C@H](NC(=O)COc1cc2c(c3oc(=O)c(C)c(C)c13)CCC(C)(C)O2)C(=O)O	-0.2%	6.2	?	28.2µM*	-33.8	8.7
CCc1ccc(CNCCc2ccc(OC)cc2)cc1	.	-4.2	2.51µM*	.	.	.
CCCN1CCc2cc(O)cc3c2C1Cc1ccc(O)c(O)c1-3 (stereo not given)	.	.	7.94µM*	.	.	.
COC(=O)C1=Nc2ccccc2/C1=C\c1c(O)n(-c2ccc(OC)cc2)c(=O)[nH]c1=O	?	-43.4*	?	12.7%	-11.2	-18.1

Screening results as filed in PubChem.
